“And” between values parts separate entries of the source, which are not always exact repeats. Equal entries are not always repeated. About 83,000 compounds went through this panel and 20% of them were active in at least one assay; those are over-represented in the sample as a whole.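 Compound tested at a single concentration for 48 hours in 96-well plates; a percent growth value below 10 was scored as active.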 The source made the active and inactive calls.
System: MDA-MB-468 breast
Assay: NCI-60 one-dose screen, 48 h (100 = growth as untreated, 0 = no growth, -100 = all killed)
Conditions: 10 µM unless noted

SMILES | growth
CCN(CC)S(=O)(=O)c1ccc(O)c(NC(=O)c2[nH]c(C)c(C(C)=O)c2CCc2ccc(Cl)cc2)c1 | 19.8% (inactive)
O=C(/C=C/c1cn(-c2ccccc2)nc1-c1ccc([N+](=O)[O-])cc1)c1ccc(Cl)cc1 | 39.5% (inactive)
Cc1ccc2c3c(cccc13)-c1ccccc1C2=O | 97% (inactive)
CCCCN(CCCC)c1ccc(C(=NC(C)CCCN(CC)CC)c2ccc(N(C)C)cc2)cc1 (configuration not stated) | -85.8% (active)
Cn1cc(-c2cc3c(Nc4ccc(CC(=O)Nc5cc(C(C)(C)C)on5)cc4)ncnc3[nH]2)cn1 | -74.3% (active) and -62.1% (active)
Cc1cc(=O)n(-c2ccc(F)cc2)[nH]1 | 113% (inactive)
O=C(Nc1ccc(Cl)cc1)Nc1nc2ccc(OC(F)(F)F)cc2o1 | 89% (inactive)
Cc1cc(=O)c2c(C)ccc(C)c2[nH]1 | 96.8% (inactive)
N=C(N)c1ccc(-c2ccc(-c3cccs3)s2)cc1 | -80.6% (active)
C=C(C)[C@@H]1CC[C@]2(C)CC[C@]3(C)[C@H](CC[C@@H]4[C@@]5(C)CCCNC(C)(C)[C@@H]5CC[C@]43C)[C@@H]12 | 26.2% (inactive)
Cn1cccc1/C=C1\C(=O)Nc2ccccc21 | -1.95% (active)
CC(=O)OCCCCCNc1ccccc1 | 125% (inactive)
CCCCCCCCCCCCCC1=NCC[N+]1(CCO)Cc1ccccc1 (configuration not stated) | -81.2% (active)
COc1ccc(/C=C2\CCCC3=C2N=C2SC(C)=NN2C3c2ccc(OC)c(OC)c2)cc1OC (configuration not stated) | 12.1% (inactive)
COc1ccc(-c2nn(-c3cccc(NC(=O)c4ccc(N5CCOCC5)c(C(F)(F)F)c4)c3)cc2-c2ccncc2)cc1Cl | 80.6% (inactive)
COc1ccc(C(=O)c2sc3nc(C)cc(C)c3c2N)cc1OC | 88% (inactive)
FC(F)(F)c1cccc(-c2nnn(Cc3cc(-c4cccc(Cl)c4)no3)n2)c1 | 102% (inactive)
CCN(CC)c1ccc(/C=N/NC(=O)c2ccc(S(N)(=O)=O)cc2)c(O)c1 | -0.911% (active)
COc1cccc(NC(=O)c2c(-c3ccccc3)c(-c3ccccc3)n[nH]c2=O)c1 | 92.4% (inactive)

SMILES | growth
COc1ccc(S(=O)(=O)NCCCNc2nccc(-c3c(-c4cccc([N+](=O)[O-])c4)nc4sccn34)n2)cc1 | 16.2% (inactive)
COc1ccc(-c2nc(SCC(=O)Nc3nc4ccc(C)cc4s3)[nH]c(=O)c2C#N)cc1OC | 100% (inactive)
O=S(=O)(NCCCNc1nccc(-c2c(-c3ccc(O)cc3)nc3sccn23)n1)c1ccc(F)cc1 | -19.2% (active)
N#Cc1ccc(S(=O)(=O)Nc2ccc(-c3cnc(N)[nH]3)cc2)cc1 | 97.7% (inactive)
Clc1cc(Cl)c(OCC#CI)cc1Cl | -26% (active)
C=C(C)C(=O)O[C@H]1C[C@@]2(C)OC(=CC2=O)/C(CO)=C\[C@H]2OC(=O)C(=C)[C@H]12 | -34% (active)
COc1cccc2c(N=NC(=O)c3ccc(S(N)(=O)=O)cc3)c(O)[nH]c12 | 101% (inactive)
Cc1ccc(-c2cc(-c3cccc4ccccc34)n3c(n2)nc2ccccc23)cc1 | 70.4% (inactive)
COC(=O)C(Cc1ccccc1)n1cc(COc2nc(Cl)nc(Nc3ccc(Cl)cc3)n2)nn1 (configuration not stated) | 69.1% (inactive)
COc1ccc(Nc2ncccc2C(=O)NCc2cn(Cc3cc(OC)cc(OC)c3)nn2)cc1 | 103% (inactive)
O=C(O)c1cn(C2CC2)c2cc(N3CCN(C(=O)C[n+]4ccccc4)CC3)c(F)cc2c1=O | 107% (inactive)
Fc1ccccc1/C=C(/C1=NCCN1)n1cnc2ccccc21 | 98.1% (inactive)
Cc1cc(N2CCN(c3ccnc4cc(Cl)ccc34)CC2)nc(NC2CCCCC2)n1 | -5.23% (active)
N#Cc1c(-c2ccc(Cl)cc2)nc(SCc2ccccc2)nc1N1CCNCC1 | 10.3% (inactive)
Cc1ccc(NC(=O)COC(=O)c2ccc(S(=O)(=O)N3CCCCCC3)cc2)cc1 | 92.9% (inactive)
CC1(C)C(N)=Nc2cc(OCCCN3Cc4ccc(OCCc5cn(CC(=O)N6CCC(CCN7CCCC7)CC6)nn5)cc4C3)c(OCC3CC3)cc21 | 108% (inactive)
CNCc1cccc2c1OCCOCCOCCN(C)S(=O)(=O)c1ccc(cc1)-c1cnc(N)c(n1)C(=O)N2 | 68.5% (inactive)
COc1ccc(C(=O)/C=C/c2ccc(Cl)cc2)cc1S(=O)(=O)Nc1c(N)nc(SC)[nH]c1=O | 47.3% (inactive)

From PubChem BioAssay (NCI)
